According to the supplement of paper PMC10849652:
The full data set covers some 7,900 targets. This sample favours those with a hit. About 0.6% of all pairs of compound and target were hits.

Columns and labels:
Assay in all cases: log2 fold change, soluble protein after heating vs DMSO (PISA); higher = thermal stabilisation; K562 cells, 10 uM, 30 min; active = over 0.2 and 3.5 SD of the protein, either way, in both replicates (recomputed)
erlotinib = compound: C#Cc1cccc(Nc2ncnc3cc(OCCOC)c(OCCOC)cc23)c1 [erlotinib]
Method in brief: (§1)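 Soluble protein was quantified by TMTpro 16plex LC-MS/MS after channel sums were equalised. It was obtained as the supernatant after 21,000xg for 90 min from pooled aliquots of K562 cells (2×10^6 cells/mL, 10 μM compound, 30 min) heated for 3 min across 48°C-58°C and extracted in PBS with 0.5% NP-40 at 4°C. Thermal stability values are relative to control samples and come from duplicates. They are given as log2 fold changes.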

[1] = compound: C/C(=N\NC(=O)C1=CC(=CC=C1)S(=O)(=O)N2CCOCC2)/C3=C(C=CC(=C3)Cl)O
Method in brief: as §1

[2] = compound: C1=CC(=CC=C1C2=NC3=C(N2)C=C(C=C3)C(=O)N)OC4=CC=C(C=C4)Cl
Method in brief: as §1

[3] = compound: C1=CC2=C(C=CC(=C2)/C=C\3/C(=O)NC(=NCC4=CC=CS4)S3)N=C1
Method in brief: as §1

[4] = compound: C1=CC2=NC=CN=C2C=C1/C=C/3\C(=O)NC(=O)S3
Method in brief: as §1

[5] = compound: C1=CC=C(C=C1)C2=NC(=C(N2)C3=CC=NC=C3)C4=CC(=C(C=C4)Cl)O
Method in brief: as §1

[6] = compound: C1=CC=C2C(=C1)C3=NNC4=CC=CC(=C43)C2=O
Method in brief: as §1

[7] = compound: C1CCN(C1)C(=O)NC2=CC=CC(=C2)NC3=NC=C(C(=N3)NCCC4=CN=CN4)Br
Method in brief: as §1

[8] = compound: C1CN(CCC1(CC2=CC=C(C=C2)Cl)N)C3=NC=NC4=C3C=CN4
Method in brief: as §1

IRAK-1-4 Inhibitor I = compound: C1COCCN1CCN2C3=CC=CC=C3N=C2NC(=O)C4=CC(=CC=C4)[N+](=O)[O-] [IRAK-1-4 Inhibitor I]
Method in brief: as §1

ibrutinib = compound: C=CC(=O)N1CCC[C@@H](n2nc(-c3ccc(Oc4ccccc4)cc3)c3c(N)ncnc32)C1 [ibrutinib]
Method in brief: as §1

[9] = compound: CC(=O)c1cnc2ccc(-c3cc(Cl)c(O)c(Cl)c3)nc2c1N[C@H]1CC[C@H](CN(C)C)CC1
Method in brief: as §1

ralimetinib = compound: CC(C)(C)Cn1c(N)nc2ccc(-c3[nH]c(C(C)(C)C)nc3-c3ccc(F)cc3)nc21 [ralimetinib]
Method in brief: as §1

[10] = compound: CC(C)C1=C2N=C(C=C(N2N=C1)NCC3=CC=CC=C3)NCCCCCCN
Method in brief: as §1

[11] = compound: CC(C)C[C@@H](C=O)NC(=O)[C@H](CC(C)C)NC(=O)[C@H](CC(C)C)NC(=O)OCc1ccccc1
Method in brief: as §1

pinometostat = compound: CC(C)N(C[C@H]1O[C@@H](n2cnc3c(N)ncnc32)[C@H](O)[C@@H]1O)[C@H]1C[C@@H](CCc2nc3cc(C(C)(C)C)ccc3[nH]2)C1 [pinometostat]
Method in brief: as §1

[12] = compound: CC1=C(C(CC(=O)N1)C2=CC=C(C=C2)C(F)(F)F)C(=O)NC3=C(C=C4C(=C3)C=NN4)F
Method in brief: as §1

[13] = compound: CC1=C(C2=C(C=C1)C(=O)C3=CC=CC=C3N2CCCN)C
Method in brief: as §1

[14] = compound: C1=CC(=C(C=C1Cl)C2=NC3=NC=CN=C3C(=N2)NC4=CC=NC=C4)F
Method in brief: as §1

[15] = compound: CC(C)(O)CC(=O)NCCn1ccc2ncnc(Nc3ccc(Oc4cccc(C(F)(F)F)c4)c(Cl)c3)c21
Method in brief: as §1

Measured: log2 fold change

MMADHC (UniProt Q9H3L0)
Chain of UniProt Q9H3L0 (Q9H3L0 whole entry, looked up): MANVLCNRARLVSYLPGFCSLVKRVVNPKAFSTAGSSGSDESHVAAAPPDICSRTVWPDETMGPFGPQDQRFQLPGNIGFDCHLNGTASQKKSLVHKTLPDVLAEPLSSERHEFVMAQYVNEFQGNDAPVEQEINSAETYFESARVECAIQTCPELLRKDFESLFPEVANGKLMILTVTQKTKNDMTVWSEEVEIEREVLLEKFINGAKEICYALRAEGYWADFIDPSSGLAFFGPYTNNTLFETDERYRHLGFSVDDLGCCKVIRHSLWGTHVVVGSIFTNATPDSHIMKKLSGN
inactive: erlotinib 0.088 | [1] -0.002 | [2] -0.034 | [3] -0.031 | [4] -0.105 | [5] -0.039 | [6] 0.073 | [7] 0.014 | [8] 0.083 | IRAK-1-4 Inhibitor I 0.014 | ibrutinib -0.056 | [9] -0.011 | ralimetinib 0.073 | [10] 0.039 | [11] 0.076 | pinometostat 0.182 | [12] -0.118 | [13] -0.137

MT-ND2 (UniProt P03891)
Chain of UniProt P03891 (P03891 whole entry, looked up): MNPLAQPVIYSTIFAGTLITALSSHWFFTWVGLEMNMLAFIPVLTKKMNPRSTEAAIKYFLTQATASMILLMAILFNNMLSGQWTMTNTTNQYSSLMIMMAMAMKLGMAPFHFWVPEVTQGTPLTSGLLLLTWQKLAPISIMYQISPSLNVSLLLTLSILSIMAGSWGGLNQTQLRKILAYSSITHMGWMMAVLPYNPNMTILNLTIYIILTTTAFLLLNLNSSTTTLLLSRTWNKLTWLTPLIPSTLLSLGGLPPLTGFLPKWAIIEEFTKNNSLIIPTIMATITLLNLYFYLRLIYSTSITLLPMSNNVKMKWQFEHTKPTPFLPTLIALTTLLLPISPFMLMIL
inactive: erlotinib -0.067 | [1] -0.063 | [2] 0.062 | [3] -0.108 | [4] 0.104 | [5] 0.116 | [6] 0.044 | [7] -0.016 | [8] -0.093 | IRAK-1-4 Inhibitor I -0.021 | ibrutinib -0.042 | [9] -0.171 | ralimetinib -0.119 | [10] -0.221 | [11] -0.089 | pinometostat -0.075 | [12] -0.076 | [13] 0.113

NOP53 (UniProt Q9NZM5)
inactive: erlotinib -0.201 | [1] -0.272 | [14] -0.231 | [2] 0.005 | [3] -0.298 | [4] 0.036 | [5] -0.147 | [6] -0.121 | [7] 0.058 | [8] -0.387 | IRAK-1-4 Inhibitor I -0.209 | ibrutinib 0.018 | [9] 0.303 | ralimetinib 0.212 | [15] 0.411 | [10] 0.233 | [11] 0.089 | pinometostat 0.321 | [12] -0.016
active: [13] -1.19

MYH11 isoform 2 (UniProt P35749)
Chain of UniProt P35749 (P35749 whole entry, looked up): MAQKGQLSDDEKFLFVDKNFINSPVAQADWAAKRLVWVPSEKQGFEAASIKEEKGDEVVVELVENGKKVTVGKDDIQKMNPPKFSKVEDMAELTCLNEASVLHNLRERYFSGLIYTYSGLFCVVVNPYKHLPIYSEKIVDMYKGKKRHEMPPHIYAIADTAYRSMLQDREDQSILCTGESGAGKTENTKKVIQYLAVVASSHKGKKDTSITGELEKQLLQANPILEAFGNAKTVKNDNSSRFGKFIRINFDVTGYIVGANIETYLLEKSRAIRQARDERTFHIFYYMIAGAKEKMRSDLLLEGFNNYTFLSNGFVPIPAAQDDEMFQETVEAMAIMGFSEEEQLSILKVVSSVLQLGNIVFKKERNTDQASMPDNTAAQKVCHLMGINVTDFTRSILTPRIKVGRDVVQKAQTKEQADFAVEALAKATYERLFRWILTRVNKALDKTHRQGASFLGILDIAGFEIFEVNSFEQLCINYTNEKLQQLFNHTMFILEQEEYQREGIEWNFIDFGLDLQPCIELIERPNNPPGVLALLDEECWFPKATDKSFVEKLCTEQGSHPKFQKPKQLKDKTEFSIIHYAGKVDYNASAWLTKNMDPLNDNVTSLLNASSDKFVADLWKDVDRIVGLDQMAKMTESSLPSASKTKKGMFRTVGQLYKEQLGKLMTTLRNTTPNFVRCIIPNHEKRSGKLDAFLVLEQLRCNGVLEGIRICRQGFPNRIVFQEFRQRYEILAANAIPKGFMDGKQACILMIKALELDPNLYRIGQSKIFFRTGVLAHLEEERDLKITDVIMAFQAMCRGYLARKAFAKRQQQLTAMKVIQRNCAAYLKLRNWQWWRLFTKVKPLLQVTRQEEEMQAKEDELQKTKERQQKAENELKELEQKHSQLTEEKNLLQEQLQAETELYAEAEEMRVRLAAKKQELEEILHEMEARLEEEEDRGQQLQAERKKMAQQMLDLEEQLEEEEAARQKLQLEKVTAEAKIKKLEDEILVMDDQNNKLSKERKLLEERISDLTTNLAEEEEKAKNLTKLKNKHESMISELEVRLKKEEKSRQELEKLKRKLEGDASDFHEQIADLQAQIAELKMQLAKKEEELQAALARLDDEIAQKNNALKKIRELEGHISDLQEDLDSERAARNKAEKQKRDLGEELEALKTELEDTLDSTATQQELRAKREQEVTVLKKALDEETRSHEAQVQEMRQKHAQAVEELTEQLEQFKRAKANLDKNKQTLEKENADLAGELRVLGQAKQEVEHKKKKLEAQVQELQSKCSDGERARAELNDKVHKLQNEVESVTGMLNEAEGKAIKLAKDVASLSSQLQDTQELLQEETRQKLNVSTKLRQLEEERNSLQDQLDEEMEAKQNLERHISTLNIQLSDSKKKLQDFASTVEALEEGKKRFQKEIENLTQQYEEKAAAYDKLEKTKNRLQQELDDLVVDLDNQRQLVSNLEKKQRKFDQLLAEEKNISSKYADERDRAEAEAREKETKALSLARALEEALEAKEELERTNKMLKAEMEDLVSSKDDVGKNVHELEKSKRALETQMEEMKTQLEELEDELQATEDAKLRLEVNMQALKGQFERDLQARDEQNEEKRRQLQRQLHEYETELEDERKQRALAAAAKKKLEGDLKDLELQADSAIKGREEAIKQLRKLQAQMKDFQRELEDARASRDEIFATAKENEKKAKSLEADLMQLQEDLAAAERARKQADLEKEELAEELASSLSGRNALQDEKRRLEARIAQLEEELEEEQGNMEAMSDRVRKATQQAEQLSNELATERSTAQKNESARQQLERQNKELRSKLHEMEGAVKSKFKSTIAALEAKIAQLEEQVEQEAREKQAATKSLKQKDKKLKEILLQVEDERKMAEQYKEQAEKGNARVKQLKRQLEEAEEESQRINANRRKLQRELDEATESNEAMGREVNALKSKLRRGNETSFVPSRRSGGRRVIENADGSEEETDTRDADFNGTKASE
inactive: erlotinib 0.046 | [1] -0.081 | [14] 0.096 | [2] 0.02 | [3] 0.032 | [4] 0.018 | [5] -0.026 | [6] 0.036 | [7] -0.046 | [8] 0.028 | IRAK-1-4 Inhibitor I 0.035 | ibrutinib -0.013 | [9] 0.028 | ralimetinib -0.016 | [15] -0.107 | [10] 0.056 | [11] -0.002 | pinometostat -0.042 | [12] 0.027 | [13] -0.024

NRGN (UniProt Q92686)
Chain of UniProt Q92686 (Q92686 whole entry, looked up): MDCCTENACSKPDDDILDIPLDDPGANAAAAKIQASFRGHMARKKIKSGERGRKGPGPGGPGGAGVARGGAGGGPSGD
inactive: erlotinib 0.066 | [1] 0.086 | [14] 0.054 | [2] -0.074 | [3] -0.264 | [4] -0.027 | [5] 0.139 | [6] 0.105 | IRAK-1-4 Inhibitor I 0.151 | ibrutinib 0.079 | [9] 0.034 | ralimetinib 0.007 | [15] 0.053 | [10] 0.058 | [11] -0.199 | pinometostat 0.21 | [12] 0.108

MRPS26 (UniProt Q9BYN8)
inactive: erlotinib -0.081 | [1] 0.004 | [14] 0.004 | [2] 0.157 | [3] 0.038 | [4] 0.088 | [5] -0.042 | [6] 0.06 | [7] -0.19 | [8] 0.024 | IRAK-1-4 Inhibitor I -0.09 | ibrutinib 0.008 | [9] 0.007 | ralimetinib -0.049 | [15] -0.143 | [10] 0.03 | [11] 0.137 | pinometostat 0.037 | [13] -0.133

MRPS6 (UniProt P82932)
inactive: erlotinib 0.001 | [1] 0.006 | [14] 0.006 | [2] 0.088 | [3] 0.01 | [4] 0.112 | [5] 0.128 | [6] 0.079 | [7] -0.039 | [8] -0.093 | IRAK-1-4 Inhibitor I -0.193 | ibrutinib -0.007 | [9] -0.079 | ralimetinib 0.012 | [15] -0.158 | [10] -0.003 | [11] -0.009 | pinometostat -0.007 | [12] 0.003 | [13] -0.139

NAPG (UniProt Q99747)
Chain of UniProt Q99747 (Q99747 whole entry, looked up): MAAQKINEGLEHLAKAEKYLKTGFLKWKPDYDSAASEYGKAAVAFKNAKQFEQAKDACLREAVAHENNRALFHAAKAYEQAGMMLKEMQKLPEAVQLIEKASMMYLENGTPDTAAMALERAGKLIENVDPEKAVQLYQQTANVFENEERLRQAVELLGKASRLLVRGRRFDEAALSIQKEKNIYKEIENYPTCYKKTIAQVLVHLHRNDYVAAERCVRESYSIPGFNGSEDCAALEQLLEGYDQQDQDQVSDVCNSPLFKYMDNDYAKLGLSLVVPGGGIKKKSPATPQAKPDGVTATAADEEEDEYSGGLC
inactive: erlotinib 0.081 | [1] 0.134 | [14] 0.072 | [2] -0.019 | [3] 0.021 | [4] 0.038 | [5] -0.009 | [6] 0.033 | [7] -0.037 | [8] -0.016 | IRAK-1-4 Inhibitor I -0.071 | ibrutinib -0.014 | [9] -0.067 | ralimetinib -0.012 | [15] -0.069 | [10] -0.248 | [11] 0.028 | pinometostat 0.016 | [12] 0 | [13] 0.016
